Screening results as filed in PubChem.
aSyn 5UTR act: Activators via SNCA 5'UTR binding, MLPCN. activity score, % (tested at 7.5 µM), hits read low. alpha-synuclein 5'UTR reporter, activators screen. 7.1% of 300,000 active; in the data active means activity score below about -60%
A number is an active result; n = inactive. The list is a sample of the results.

SMILES | aSyn 5UTR act
CCOc1cccc(/C=N/Nc2ccc(S(=O)(=O)N(CC)CC)cn2)c1O | n
O=C(Nc1ccc2c(c1)OCO2)N1CCCC1 | -88
COc1ccc(NC(=O)c2cc(Br)c(Br)s2)cn1 | -69.1
CN1CCN(CC(=O)Nc2ccc(OCc3ccccc3)cc2)CC1 | -90
CCCCCCCCCCn1c2c(c(=N)c3c1CCC3)CCC2 | n
C=CCn1cccc(C(=O)Nc2ccc(OC)c(Cl)c2)c1=O | -84
c1ccc2[nH]c(NN=C3CCCCCC3)nc2c1 | -114
CCc1nnc(NC(=O)C2Cc3ccccc3CN2S(=O)(=O)c2cccs2)s1 (configuration not stated) | -105.4
CCC(Oc1ccccc1)C(=O)Nc1ccc(-c2nnc(-c3ccco3)o2)cc1 (configuration not stated) | -96.8
Cn1cnc2cc(NC(=O)COc3ccccc3)ccc21 | -117
Oc1ccc(Br)cc1-c1ccnn1-c1ccccc1 | -114
O=C(Nc1ccccc1Cl)c1ccc(-c2ccccn2)s1 | -119.6
O=C(CSc1nnc2ccccn12)N1CCc2ccccc2C1 | -94
CCc1noc(C)c1C(=O)Nc1nc2ccc(F)cc2s1 | -139
COc1cccc(C2=CC(c3ccc(N(C)C)cc3)n3nnnc3N2)c1 (configuration not stated) | -76
O=C(Cc1ccccc1)Nc1ccc(NC(=O)c2ccco2)nc1 | -149
Cc1ccc(-c2nn(-c3ccccc3)cc2CO)cc1 | -103.6
COc1ccc(N2Nc3n[nH]c(N)c3N2)cc1 | -73
CCN1CCN(c2ncnc3c2cnn3-c2ccc(Cl)cc2)CC1 | -63.3
c1ccc(Nc2nc(CSc3ncn[nH]3)cs2)cc1 | -135
O=C(c1ccc(F)cc1)c1cnc(Nc2ccccc2)s1 | -161
Cc1ccc(C(=O)O/N=C(\N)c2cccnc2)cc1[N+](=O)[O-] | -124.8
CN(C(=O)c1ccco1)c1nc(-c2ccc(Cl)cc2)cs1 | -140
COc1cc(OC)cc(C(=O)Nc2nc3ccc(S(C)(=O)=O)cc3s2)c1 | -149
COc1ccc2nc3ccccc3nc2c1N | -67.4
SMILES | aSyn 5UTR act
CCS(=O)(=O)Nc1cccc(-c2nc3cccnc3s2)c1C | -99
Cc1ccc(OCCn2nc3ccccc3n2)c(C)c1 | -90
O=C(CN1CCOCC1)N/N=C/C(Br)=C\c1ccccc1 | -75.6
CCn1cnc2cc(NCc3ccc(C)cc3)ccc21 | -128
O=C(c1cc(-c2cccc(Cl)c2)on1)N1CCOCC1 | -171.0
CCOc1ccccc1NC(=O)c1oc2ccccc2c1NC(=O)C1CCCO1 (configuration not stated) | -63.1
O=[N+]([O-])c1ccc(-c2csc(NN=C3CCCC3)n2)cc1 | -177
Nc1[nH]nc2c1NN(c1ccc(Cl)cc1Cl)N2 | -139.6
CCOc1cc(CNCCc2ccc(S(N)(=O)=O)cc2)ccc1OCc1ccc(Cl)cc1 | n
CN(C(=O)c1ccc2c(Cl)c3c(nc2c1)CCC3)c1ccccc1 | -223
Cc1cc2ccccn2c1C(=O)c1ccc([N+](=O)[O-])o1 | -147.3
O=c1c2cc(Br)ccc2[nH]c(=S)n1Cc1ccccn1 | -70
CS(=O)(=O)N1CCN(c2ccc(NC(=O)c3cc4ccccc4o3)cc2)CC1 | -115.8
CC(C)(C)c1ccc(C(=O)Nc2sc3c(c2C(=O)O)CCC3)cc1 | n
O=C(Cc1cccs1)N/N=C/C(Br)=C/c1ccccc1 | -257.8
O=C(O)CN1C(=O)/C(=C\c2cccc(OCc3ccc(Cl)cc3Cl)c2)SC1=S | -106
COc1ccc(Cn2c(C3CC3)nc3ccc(NC(=O)C4CC4)cc3c2=O)cc1 | -280.3
CC(=O)Nc1ccc2nc(SCC(=O)Nc3ccc(N4CCOCC4)c(Cl)c3)sc2c1 | -142.4
COc1cc(/C=N/Nc2ccccn2)ccc1O | -90.7
O=C(Nc1nnc(C2CC2)s1)C1Cc2ccccc2CN1S(=O)(=O)c1cccs1 (configuration not stated) | -66.4
CCOC(=O)CN1C(=O)S/C(=C/c2ccc3c(c2)n(C)c(=O)n3C)C1=O | -155
Cc1ccc(/C=C/C(=O)c2ccc(O)cc2)cc1 | -309.3
C(=C\c1ccccn1)/c1ccccn1 | -115
O=C(CSCc1ccc(F)cc1)N1CCN(c2ccccc2)CC1 | -66
CC(=O)N(/N=C1/C(=O)Nc2ccccc21)c1ccccc1 | -114
SMILES | aSyn 5UTR act
CC(=O)c1cccc(NC(=O)N2CCc3ccccc3C2)c1 | -171
O=C1CCCN1CCC(=O)N1CCCC(CO)(Cc2ccccc2)C1 (configuration not stated) | -98
CC(C)OCCOc1ccc2oc(-c3ccco3)cc(=O)c2c1 | -115
CCOC(=O)c1sc(=NC(=O)/C=C/c2ccccc2)n(C)c1C | -111
CN(C)c1ccc(N=Nc2nc3ccccc3n2C)cc1 | -117
COCCNC(=O)c1c[nH]c2ccc(S(=O)(=O)N3CCc4ccccc43)cc2c1=O | n
CCN1C(=S)SC(=O)C1=C1C=C(C)N(Cc2ccco2)C(C)=C1 | -131.5
O=C(Nc1ccc2c(c1)OCO2)N1CCOCC1 | -84
Cc1ccc(NC(=O)c2nnn(-c3ccc4c(c3)OCCO4)c2N)cc1 | -148.6
CN(C)c1ccc2c(c1)OC(N)=C(C#N)C2c1cccc(F)c1 (configuration not stated) | n
CC(C)c1nnc(NC(=O)c2ccc3c(c2)OCO3)s1 | n
CCOc1ccc(NC(=O)c2ccco2)c([N+](=O)[O-])c1 | -131
O=C(CSc1ccccc1)Nc1ccc2sccc2c1 | -77.9
COc1ccccc1NC(=S)NCc1ccccn1 | -80.3
Cc1nnc(SCC(=O)c2cc(C)n(-c3ccc4c(c3)OCO4)c2C)s1 | -151
CNC(=O)c1cc2c(cn1)[nH]c1ccccc12 | -98
Cn1nnnc1SCc1csc(Nc2ccccc2)n1 | -108.6
COc1cc(Cl)ccc1OCc1cc(C(=O)NCc2cc(C(C)C)no2)no1 | -147
Cc1c(C(=O)Nc2cc(F)ccc2F)sc2nc3n(c(=O)c12)CCCCC3 | -118
CC(C)(C)c1cc(NC(=O)c2cc(F)c(F)c(F)c2F)no1 | -63
CC(=O)c1cccc(NC(=O)/C=C/c2ccc([N+](=O)[O-])s2)c1 | -326.0
CCCN1CCC(=NNc2ccc(S(=O)(=O)N3CCOCC3)cc2[N+](=O)[O-])CC1 | n
O=C(NCc1ccco1)c1ccc(Oc2ccccc2)cc1 | -86.7
COCCn1c(C(F)(F)F)ccc(NC(=O)c2ccccc2)c1=O | -96.5
CNC(=S)N/N=C/c1ccc(C(C)C)cc1 | -161
SMILES | aSyn 5UTR act
N/C(=N/OC(=O)c1ccccc1Cl)c1nonc1N | -85
CCOC(=O)c1cnc(-n2nc(C)cc2C)nc1NNc1cc(-c2ccccc2)nc(C)n1 | n
Cc1ccc(Nc2nc(-c3cccnc3)nc3ccccc23)cc1 | -95
C[C@H](NC(=O)[C@@H]1Cc2ccccc2CN1)C(=O)Nc1ccc2c(c1)OCCO2 | -65
S=C(N/N=C/c1ccc2c(c1)OCO2)NC1CC2CCC1C2 (configuration not stated) | -128.0
O=C(CCl)c1ccc2c(c1)CCN2C(=O)C1CC1 | -94
O=C(NCCc1c[nH]c2ccccc12)c1ccccc1 | -107.2
O=C(Nc1ccc(NC(=O)C23CC4CC(CC(C4)C2)C3)cn1)c1ccco1 | -144.1
CC(C)c1ccc2oc(-c3ccc(NC(=O)c4ncn[nH]4)cc3)nc2c1 | -79.8
C/C(NC(=O)c1cccc(F)c1)=C1/C(=O)C[C@@H]2[C@H]1C2(C)C | -183.4
CCOC(=O)C1(Cc2ccccc2C)CCCN(C(=O)c2sccc2C)C1 (configuration not stated) | -70
COc1ccc2nc3cccc(OC)c3nc2c1 | -104.6
COc1ccc2nc(NC(=O)CN3CCOCC3)sc2c1 | -63
FC(F)Sc1ccc(NC(=S)NCC2CCCCC2)cc1 | -67
O=C(CSc1ncccn1)NCc1cccc(Cl)c1 | -65
